In PubChem BioAssay (EPA / NIEHS):
Records with an inconclusive call do not appear. Active and inactive are the calls of the source. How the source made its calls, unless noted: active means hit-call score of the fitted dose curve at least 0.9, where 1 is the maximum; inactive means score below 0.9.

Key:
[1] = BSK_3C_uPAR: BioMAP Diversity Plus: 3C Assay for Urokinase-type plasminogen activator receptor (uPAR) Biomarker Activity (AID 2282998); conditions: BioMAP 3C HUVEC, uPAR biomarker ELISA; actives raise or lower the signal
Outline: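 A multiplexed primary-cell system built on human umbilical vein endothelium was used, with chemical present for 24 h before reading. Cell-surface uPAR was detected by ELISA; signal change in either direction counted against DMSO.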

[2] = BSK_3C_VCAM1: BioMAP Diversity Plus: 3C Assay for Vascular cell adhesion molecule 1 (VCAM1) Biomarker Activity (AID 2282999); conditions: BioMAP 3C HUVEC, VCAM1 ELISA, cytokine-stimulated; actives raise or lower the signal
Outline: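 Activity fitted in both directions relative to DMSO, with ELISA measurement of the surface marker on primary HUVEC (3C) at 24 h post-treatment; parallel SRB staining (0.1% SRB, TCA-fixed, 560 nm) flagged overt cytotoxicity.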

[3] = BSK_4H_Eotaxin3: BioMAP Diversity Plus: 4H Assay for Eotaxin 3 Biomarker Activity (AID 2283000); conditions: primary human endothelial cells (HUVEC); actives raise or lower the signal
Outline: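 Eotaxin-3 (CCL26) levels were measured by ELISA in HUVEC primary cultures 24 h post-dosing. Gain or loss of signal was fitted in both directions, with DMSO serving as baseline and negative control.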

[4] = molecular target: human Peroxisome Proliferator-activated Receptor alpha (PPARa), PPARA (gene 5465) (UniProt Q07869); experiment: ATG_PPARa_TRANS: Attagene TRANS-FACTORIAL HepG2 Assay for human Peroxisome Proliferator-activated Receptor alpha (PPARa) (AID 2283001; active means hit-call score of the fitted dose curve at least 0.9, where 1 is the maximum;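 on AC50: potency for gain of reporter signal over DMSO so agonist or activator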)
human Peroxisome Proliferator-activated Receptor alpha (PPARa), PPARA (gene 5465), sequence (Q07869 whole entry, looked up, the tested form may be a part): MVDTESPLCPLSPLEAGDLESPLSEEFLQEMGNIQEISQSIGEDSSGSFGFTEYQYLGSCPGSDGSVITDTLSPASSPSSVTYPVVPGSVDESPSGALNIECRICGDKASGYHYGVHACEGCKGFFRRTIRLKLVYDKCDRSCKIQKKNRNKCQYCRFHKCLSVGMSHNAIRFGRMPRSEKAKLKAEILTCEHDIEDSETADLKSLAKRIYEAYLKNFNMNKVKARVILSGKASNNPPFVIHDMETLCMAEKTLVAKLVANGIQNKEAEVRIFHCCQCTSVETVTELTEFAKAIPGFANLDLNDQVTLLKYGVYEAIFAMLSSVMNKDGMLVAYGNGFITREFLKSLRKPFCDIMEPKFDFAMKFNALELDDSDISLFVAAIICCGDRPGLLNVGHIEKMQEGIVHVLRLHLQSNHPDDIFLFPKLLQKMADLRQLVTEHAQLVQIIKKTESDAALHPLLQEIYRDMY
Outline: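 Reporter transcripts quantified by RT-PCR plus capillary electrophoresis after 24 h treatment, fitted upward relative to DMSO. Cells: human HepG2 transiently carrying multiple GAL4-UAS reporter units driven by NR-Gal4 chimeras.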

[5] = read-out: Intercellular Adhesion Molecule 1 (ICAM1), ICAM1 (gene 3383); experiment: BSK_3C_ICAM1: BioMAP Diversity Plus: 3C Assay for Intercellular Adhesion Molecule 1 (ICAM1) Biomarker Activity (AID 2283003); conditions: primary human endothelial cells (HUVEC); actives raise or lower the signal
Outline: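 Chemicals are dosed onto primary human umbilical vein endothelium (3C system). After 24 h, ICAM-1 is measured by ELISA, and responses are fitted bidirectionally relative to DMSO.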

[6] = BSK_3C_Proliferation: Cell Proliferation Assessment in the BioMAP Diversity Plus: 3C Assay (AID 2283006); conditions: primary human endothelial cells (HUVEC);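 on AC50: potency may reflect either rise or fall in cell number versus DMSO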
Outline: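 Cells (human umbilical vein endothelial, sub-confluent) receive test chemical; after 48 h they are fixed in 10% trichloroacetic acid, stained with 0.1% SRB and read at 560 nm. Activity is referenced to DMSO, fitting increases and decreases.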

[7] = molecular target: Peroxisome proliferator-activated receptor gamma (Homo sapiens) (UniProt P37231); experiment: ATG_PPARg_TRANS: Attagene TRANS-FACTORIAL HepG2 Assay for human Peroxisome Proliferator-activated Receptor-gamma (PPARg) (AID 2283007; active means hit-call score of the fitted dose curve at least 0.9, where 1 is the maximum)
Peroxisome proliferator-activated receptor gamma (Homo sapiens), sequence (P37231 whole entry, looked up, the tested form may be a part): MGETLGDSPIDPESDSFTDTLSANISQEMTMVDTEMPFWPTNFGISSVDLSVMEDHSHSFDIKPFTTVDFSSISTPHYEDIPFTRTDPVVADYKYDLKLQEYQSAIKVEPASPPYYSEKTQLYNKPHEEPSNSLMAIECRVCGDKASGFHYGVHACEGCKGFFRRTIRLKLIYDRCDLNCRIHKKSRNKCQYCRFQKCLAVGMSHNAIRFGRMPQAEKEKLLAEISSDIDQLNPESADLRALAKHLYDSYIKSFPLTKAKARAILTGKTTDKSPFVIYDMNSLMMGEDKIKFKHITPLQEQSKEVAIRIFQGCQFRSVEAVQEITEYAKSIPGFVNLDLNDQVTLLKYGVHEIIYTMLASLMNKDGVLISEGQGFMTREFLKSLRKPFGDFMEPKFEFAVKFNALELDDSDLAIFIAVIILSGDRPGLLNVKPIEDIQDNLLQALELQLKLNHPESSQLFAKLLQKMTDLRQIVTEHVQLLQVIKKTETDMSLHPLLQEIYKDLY
Outline: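 Chimeric NR-Gal4 transactivation is measured in transiently transfected HepG2 cells by reporter mRNA induction at 24 h. Detection uses RT-PCR with fluorescent labelling and capillary electrophoresis; DMSO defines baseline.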

[8] = molecular target: Nuclear receptor subfamily 1 group I member 2 (Homo sapiens) (UniProt O75469); experiment: ATG_PXR_TRANS: Attagene TRANS-FACTORIAL HepG2 Assay for human Pregnane X Receptor (PXR) (AID 2283008; active means hit-call score of the fitted dose curve at least 0.9, where 1 is the maximum)
Outline: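 Transient HepG2 transfectants carrying multiplexed reporter transcription units; PXR activity read through a Gal4 chimera. 24 h exposure. RT-PCR/CE fluorescence; upward curve fit referenced to DMSO.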

[9] = molecular target: human Retinoic Acid Receptor gamma (RARg), RARG (gene 5916) (UniProt P13631); experiment: ATG_RARg_TRANS: Attagene TRANS-FACTORIAL HepG2 Assay for human Retinoic Acid Receptor gamma (RARg) (AID 2283009; active means hit-call score of the fitted dose curve at least 0.9, where 1 is the maximum)
human Retinoic Acid Receptor gamma (RARg), RARG (gene 5916), sequence (P13631 whole entry, looked up, the tested form may be a part): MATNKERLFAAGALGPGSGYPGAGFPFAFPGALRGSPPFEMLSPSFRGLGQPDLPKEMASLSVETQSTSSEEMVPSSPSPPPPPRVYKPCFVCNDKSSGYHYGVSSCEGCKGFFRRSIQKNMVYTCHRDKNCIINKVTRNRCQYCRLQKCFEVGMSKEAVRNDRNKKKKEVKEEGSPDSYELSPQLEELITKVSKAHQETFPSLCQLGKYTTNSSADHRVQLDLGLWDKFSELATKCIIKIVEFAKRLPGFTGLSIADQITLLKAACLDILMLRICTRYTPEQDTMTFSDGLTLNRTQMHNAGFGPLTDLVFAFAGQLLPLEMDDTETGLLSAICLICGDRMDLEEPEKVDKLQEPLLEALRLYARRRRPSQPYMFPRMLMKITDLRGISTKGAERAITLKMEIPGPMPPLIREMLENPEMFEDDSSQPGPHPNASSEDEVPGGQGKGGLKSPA
Outline: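 TRANS format measured activity of exogenous NR-GAL4 fusion (RARg) in transfected HepG2 liver cells after 24 h dosing. Induced reporter RNA was detected by RT-PCR/capillary electrophoresis fluorescence, analysed in the positive direction against DMSO.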

[10] = molecular target: human RAR-related Orphan Receptor beta (RORb), RORB (gene 6096) (UniProt Q92753); experiment: ATG_RORb_TRANS: Attagene TRANS-FACTORIAL HepG2 Assay for human RAR-related Orphan Receptor beta (RORb) (AID 2283010; active means hit-call score of the fitted dose curve at least 0.9, where 1 is the maximum)
human RAR-related Orphan Receptor beta (RORb), RORB (gene 6096), sequence (Q92753 whole entry, looked up, the tested form may be a part): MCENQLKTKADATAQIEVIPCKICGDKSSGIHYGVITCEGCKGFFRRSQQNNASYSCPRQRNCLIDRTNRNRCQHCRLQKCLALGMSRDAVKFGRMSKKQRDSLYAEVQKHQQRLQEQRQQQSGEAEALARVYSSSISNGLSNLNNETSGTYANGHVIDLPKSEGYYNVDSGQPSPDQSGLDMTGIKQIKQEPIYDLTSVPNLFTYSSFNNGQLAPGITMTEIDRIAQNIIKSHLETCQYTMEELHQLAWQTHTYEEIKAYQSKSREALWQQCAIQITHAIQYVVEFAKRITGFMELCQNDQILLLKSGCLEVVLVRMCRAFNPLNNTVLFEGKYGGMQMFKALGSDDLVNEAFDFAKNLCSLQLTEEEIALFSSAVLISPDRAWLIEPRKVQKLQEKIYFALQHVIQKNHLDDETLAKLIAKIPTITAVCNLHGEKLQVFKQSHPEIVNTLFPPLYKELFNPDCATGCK
Outline: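 Transfect HepG2 with multiple GAL4-UAS reporter transcription units; dose chemicals for 24 h; isolate RNA, reverse-transcribe and PCR-amplify reporter sequences; label, digest and resolve fragments by capillary electrophoresis; fit increases relative to DMSO.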

[11] = molecular target: Retinoic acid receptor RXR-alpha (Homo sapiens) (UniProt P19793); experiment: ATG_RXRa_TRANS: Attagene TRANS-FACTORIAL HepG2 Assay for human Retinoid X Receptor alpha (RXRa) (AID 2283012; active means hit-call score of the fitted dose curve at least 0.9, where 1 is the maximum)
Retinoic acid receptor RXR-alpha (Homo sapiens), sequence (P19793 whole entry, looked up, the tested form may be a part): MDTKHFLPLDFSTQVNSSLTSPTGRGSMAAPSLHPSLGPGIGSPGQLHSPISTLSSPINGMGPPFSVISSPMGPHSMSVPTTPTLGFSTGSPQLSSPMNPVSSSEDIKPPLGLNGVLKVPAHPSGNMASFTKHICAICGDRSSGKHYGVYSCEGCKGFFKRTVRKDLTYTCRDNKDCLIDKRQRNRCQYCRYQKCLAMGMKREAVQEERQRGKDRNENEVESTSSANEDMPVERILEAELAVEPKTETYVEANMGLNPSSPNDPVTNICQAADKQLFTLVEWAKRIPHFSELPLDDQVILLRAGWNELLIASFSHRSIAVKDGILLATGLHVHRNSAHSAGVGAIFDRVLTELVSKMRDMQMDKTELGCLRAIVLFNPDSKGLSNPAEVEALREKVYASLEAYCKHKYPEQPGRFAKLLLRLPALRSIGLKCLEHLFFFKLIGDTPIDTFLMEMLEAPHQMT
Outline: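 Measures exogenous chimeric NR-GAL4 activity in transfected HepG2 liver cells after 24 h of dosing. Induced reporter mRNA was detected by RT-PCR with capillary electrophoresis, and gain of signal was analysed against DMSO.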

[12] = molecular target: human Thyroid Receptor alpha (THRa1), THRA (gene 7067) (UniProt P10827); experiment: ATG_THRa1_TRANS: Attagene TRANS-FACTORIAL HepG2 Assay for human Thyroid Receptor alpha (THRa1) (AID 2283014; active means hit-call score of the fitted dose curve at least 0.9, where 1 is the maximum)
human Thyroid Receptor alpha (THRa1), THRA (gene 7067), sequence (P10827 whole entry, looked up, the tested form may be a part): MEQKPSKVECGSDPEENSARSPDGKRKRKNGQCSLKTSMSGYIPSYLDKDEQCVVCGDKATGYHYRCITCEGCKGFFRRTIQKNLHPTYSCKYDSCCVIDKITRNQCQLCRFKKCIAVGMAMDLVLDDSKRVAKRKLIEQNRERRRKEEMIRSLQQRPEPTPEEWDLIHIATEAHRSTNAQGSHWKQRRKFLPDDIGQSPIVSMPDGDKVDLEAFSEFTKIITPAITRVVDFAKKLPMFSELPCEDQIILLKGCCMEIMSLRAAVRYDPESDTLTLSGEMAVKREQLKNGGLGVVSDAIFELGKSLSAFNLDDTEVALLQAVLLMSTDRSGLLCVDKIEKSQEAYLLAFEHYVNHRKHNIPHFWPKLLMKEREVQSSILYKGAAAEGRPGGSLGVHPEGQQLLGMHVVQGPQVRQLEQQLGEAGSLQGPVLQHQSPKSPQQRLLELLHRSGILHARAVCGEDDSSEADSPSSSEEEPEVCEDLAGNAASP
Outline: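 HepG2 cells transiently transfected with chimeric NR-Gal4 and GAL4-UAS reporter units, dosed 24 h. Reporter mRNA quantified by RT-PCR, fluorescent labeling, HpaI digestion and capillary electrophoresis; gain-of-signal fit versus DMSO.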

[13] = read-out: E-selectin (Homo sapiens) (UniProt P16581); experiment: BSK_3C_Eselectin: BioMAP Diversity Plus: 3C Assay for Eselectin Biomarker Activity (AID 2283015); conditions: primary human endothelial cells (HUVEC); actives raise or lower the signal;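 further: cell surface E-selectin protein quantified by ELISA 24 h after dosing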
Outline: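 Primary human umbilical vein endothelial cells (3C system), read 24 h after compound addition; E-selectin measured by ELISA. Bidirectional curve fitting against DMSO baseline; cytotoxicity by parallel SRB total-protein staining.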

[14] = read-out: Interleukin-1 alpha (IL1a), IL1A (gene 3552); experiment: BSK_BE3C_IL1a: BioMAP Diversity Plus: BE3C Assay for Interleukin-1 alpha (IL1a) Biomarker Activity (AID 2283016); conditions: primary human bronchial epithelial cells; actives raise or lower the signal
Outline: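 Signal from IL-1a ELISA, taken 24 h after chemical dosing of human bronchial epithelial cells, is compared with DMSO as baseline using bidirectional curve fitting.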

[15] = read-out: Monocyte Chemoattractant Protein-1 (MCP1), CCL2 (gene 6347); experiment: BSK_3C_MCP1: BioMAP Diversity Plus: 3C Assay for Monocyte Chemoattractant Protein-1 (MCP1) Biomarker Activity (AID 2283017); conditions: primary human endothelial cells (HUVEC); actives raise or lower the signal
Outline: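 Human umbilical vein endothelial cells (3C system) exposed to chemicals for 24 h; MCP-1 quantified by ELISA against the DMSO baseline with bidirectional fitting, and parallel SRB staining used to assess cytotoxicity.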

[16] = read-out: Monocyte Chemoattractant Protein-1 (MCP1), CCL2 (gene 6347); experiment: BSK_4H_MCP1: BioMAP Diversity Plus: 4H Assay for Monocyte Chemoattractant Protein-1 (MCP1) Biomarker Activity (AID 2283018); conditions: primary human endothelial cells (HUVEC); actives raise or lower the signal
Outline: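 Endothelial cells from umbilical vein were treated with test chemical, then after 24 h MCP-1 levels were quantified by ELISA; endpoint values came from bidirectional fitting with DMSO as baseline of activity.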

[17] = molecular target: human Retinoid X Receptor beta (RXRb), RXRB (gene 6257) (UniProt P28702); experiment: ATG_RXRb_TRANS: Attagene TRANS-FACTORIAL HepG2 Assay for human Retinoid X Receptor beta (RXRb) (AID 2283013; active means hit-call score of the fitted dose curve at least 0.9, where 1 is the maximum)
human Retinoid X Receptor beta (RXRb), RXRB (gene 6257), sequence (P28702 whole entry, looked up, the tested form may be a part): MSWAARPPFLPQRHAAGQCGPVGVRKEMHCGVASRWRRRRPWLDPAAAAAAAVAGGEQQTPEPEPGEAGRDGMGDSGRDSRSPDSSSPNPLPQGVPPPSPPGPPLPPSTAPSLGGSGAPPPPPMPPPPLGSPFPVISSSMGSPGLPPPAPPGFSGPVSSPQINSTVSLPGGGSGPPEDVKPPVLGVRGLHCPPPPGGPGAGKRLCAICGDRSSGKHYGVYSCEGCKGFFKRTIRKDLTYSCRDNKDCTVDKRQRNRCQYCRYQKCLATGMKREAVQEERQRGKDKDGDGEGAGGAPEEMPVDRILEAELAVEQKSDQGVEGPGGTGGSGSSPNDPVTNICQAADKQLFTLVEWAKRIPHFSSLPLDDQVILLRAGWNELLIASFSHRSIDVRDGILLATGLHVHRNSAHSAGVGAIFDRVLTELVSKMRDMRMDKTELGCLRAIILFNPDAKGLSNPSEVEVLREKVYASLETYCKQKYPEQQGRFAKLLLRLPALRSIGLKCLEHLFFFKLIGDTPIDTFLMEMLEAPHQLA
Outline: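 Chimeric receptor-Gal4 activity was assessed in transiently transfected human HepG2 cells after 24 h exposure. Transcripts from GAL4-UAS reporters were quantified by fluorescent RT-PCR and capillary electrophoresis, with DMSO as negative control and baseline.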

[18] = molecular target: Retinoic acid receptor alpha (Homo sapiens) (UniProt P10276); experiment: ATG_RARa_TRANS: Attagene TRANS-FACTORIAL HepG2 Assay for human Retinoic Acid Receptor alpha (RARa) (AID 2283005; active means hit-call score of the fitted dose curve at least 0.9, where 1 is the maximum)
Retinoic acid receptor alpha (Homo sapiens), sequence (P10276 whole entry, looked up, the tested form may be a part): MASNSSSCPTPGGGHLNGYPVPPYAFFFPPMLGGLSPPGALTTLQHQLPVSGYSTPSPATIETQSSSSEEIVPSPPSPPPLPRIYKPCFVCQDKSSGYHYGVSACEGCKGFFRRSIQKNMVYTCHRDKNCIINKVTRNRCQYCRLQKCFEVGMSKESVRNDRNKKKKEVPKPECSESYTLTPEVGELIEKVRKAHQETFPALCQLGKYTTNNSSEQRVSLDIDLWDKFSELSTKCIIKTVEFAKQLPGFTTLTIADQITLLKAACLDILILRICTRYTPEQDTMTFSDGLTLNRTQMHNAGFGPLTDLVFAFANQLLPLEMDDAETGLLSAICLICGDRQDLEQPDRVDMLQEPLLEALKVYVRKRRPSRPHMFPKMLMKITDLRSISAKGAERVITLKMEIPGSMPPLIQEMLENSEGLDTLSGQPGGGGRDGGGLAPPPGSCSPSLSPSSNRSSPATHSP
Outline: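 Reporter transcripts, measured by RT-PCR with fluorescent labeling and capillary electrophoresis after 24 h dosing, reflect activity of an exogenous human RARa–GAL4 fusion in transiently transfected HepG2. Fitted for increase relative to DMSO.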

[19] = molecular target: human Retinoic Acid Receptor beta (RARb), RARB (gene 5915) (UniProt P10826); experiment: ATG_RARb_TRANS: Attagene TRANS-FACTORIAL HepG2 Assay for human Retinoic Acid Receptor beta (AID 2283004; active means hit-call score of the fitted dose curve at least 0.9, where 1 is the maximum)
human Retinoic Acid Receptor beta (RARb), RARB (gene 5915), sequence (P10826 whole entry, looked up, the tested form may be a part): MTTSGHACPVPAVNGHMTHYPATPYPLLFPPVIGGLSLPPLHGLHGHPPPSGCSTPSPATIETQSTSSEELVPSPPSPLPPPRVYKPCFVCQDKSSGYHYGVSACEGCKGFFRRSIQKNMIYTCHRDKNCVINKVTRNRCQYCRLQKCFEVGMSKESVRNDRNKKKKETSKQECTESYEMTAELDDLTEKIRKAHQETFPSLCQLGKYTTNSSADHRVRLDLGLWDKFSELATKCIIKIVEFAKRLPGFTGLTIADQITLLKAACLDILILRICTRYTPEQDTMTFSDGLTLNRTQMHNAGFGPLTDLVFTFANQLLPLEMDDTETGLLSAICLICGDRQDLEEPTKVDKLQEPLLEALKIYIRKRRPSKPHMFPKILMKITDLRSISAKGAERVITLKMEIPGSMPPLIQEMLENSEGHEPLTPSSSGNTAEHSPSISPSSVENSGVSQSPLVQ
Outline: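 HepG2 cells were transiently transfected with GAL4-UAS reporter units that report activity of exogenous chimeric NR-Gal4 proteins, then exposed to compound for 24 h. Reporter mRNA was quantified by RT-PCR with capillary electrophoresis fluorescence, as gain of signal over DMSO.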

Measured: AC50

E-selectin (Homo sapiens), sequence (P16581 whole entry, looked up): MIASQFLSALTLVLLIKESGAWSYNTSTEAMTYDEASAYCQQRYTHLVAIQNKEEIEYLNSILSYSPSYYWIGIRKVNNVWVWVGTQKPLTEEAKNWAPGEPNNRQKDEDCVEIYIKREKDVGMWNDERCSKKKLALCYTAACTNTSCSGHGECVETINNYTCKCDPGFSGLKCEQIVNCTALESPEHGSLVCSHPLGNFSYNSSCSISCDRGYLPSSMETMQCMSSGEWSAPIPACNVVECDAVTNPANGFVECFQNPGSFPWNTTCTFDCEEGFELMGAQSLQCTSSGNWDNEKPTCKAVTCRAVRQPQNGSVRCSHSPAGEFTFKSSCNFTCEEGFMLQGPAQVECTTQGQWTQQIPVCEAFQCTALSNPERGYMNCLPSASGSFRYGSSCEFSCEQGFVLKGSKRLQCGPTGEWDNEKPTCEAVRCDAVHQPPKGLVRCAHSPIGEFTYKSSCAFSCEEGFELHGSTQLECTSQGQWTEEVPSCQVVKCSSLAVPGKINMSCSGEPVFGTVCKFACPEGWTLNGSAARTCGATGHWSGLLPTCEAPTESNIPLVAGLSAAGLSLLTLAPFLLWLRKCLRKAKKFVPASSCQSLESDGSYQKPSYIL

Cc1nc(N(C)C)nc(OC(=O)N(C)C)c1C
inactive: [1] | [2] | [3] | [4] | [5] | [6] | [7] | [8] | [9] | [10] | [11] | [12] | [13] | [14] | [15] | [16]

CS(=O)(=O)c1ccc(C(=O)C2C(=O)CCCC2=O)c([N+](=O)[O-])c1
inactive: [1] | [2] | [3] | [4] | [5] | [6] | [7] | [8] | [11] | [17] | [12] | [13] | [14] | [15] | [16]

COC(=O)NS(=O)(=O)c1ccc(N)cc1
inactive: [1] | [2] | [3] | [4] | [5] | [6] | [7] | [8] | [13] | [14] | [15] | [16]

COCC(=O)N(c1c(C)cccc1C)C(C)C(=O)OC (configuration not stated)
inactive: [1] | [2] | [3] | [4] | [5] | [18] | [6] | [7] | [8] | [11] | [13] | [14] | [15] | [16]

CS(=O)(=O)c1cc(C(F)(F)F)ccc1C(=O)c1cnoc1C1CC1
active: [7] 14.2 µM
inactive: [1] | [2] | [3] | [4] | [5] | [19] | [18] | [6] | [8] | [9] | [11] | [17] | [13] | [14] | [15] | [16]

COCC(C)N(C(=O)CCl)c1c(C)csc1C (configuration not stated)
inactive: [1] | [2] | [3] | [4] | [5] | [6] | [8] | [12] | [13] | [14] | [15] | [16]
active: [7] 3.79 µM

COCc1cnc(C2=NC(C)(C(C)C)C(=O)N2)c(C(=O)O)c1 (configuration not stated)
inactive: [1] | [2] | [3] | [4] | [5] | [19] | [18] | [6] | [7] | [8] | [9] | [10] | [11] | [17] | [12] | [13] | [14] | [15] | [16]

N#CN=C1SCCN1Cc1ccc(Cl)nc1
inactive: [1] | [2] | [3] | [4] | [5] | [18] | [6] | [7] | [8] | [10] | [11] | [17] | [13] | [14] | [15] | [16]

Clc1cccc(C(Cl)(Cl)Cl)n1
inactive: [1] | [2] | [3] | [4] | [5] | [6] | [7] | [8] | [11] | [17] | [12] | [13] | [14] | [15] | [16]

COC(=O)c1c(C(F)F)nc(C(F)(F)F)c(C2=NCCS2)c1CC(C)C
inactive: [2] | [4] | [5] | [19] | [11] | [17] | [13] | [14] | [15]
active: [1] 33.4 µM | [3] 6.71 µM | [6] 36.9 µM | [7] 45.5 µM | [8] 0.431 µM | [16] 17.6 µM

CCOc1nc(C(Cl)(Cl)Cl)ns1
inactive: [1] | [2] | [3] | [4] | [5] | [19] | [18] | [6] | [7] | [8] | [9] | [10] | [11] | [17] | [12] | [13] | [14] | [15] | [16]

CCOC(=O)C(C)OC(=O)c1cc(Oc2ccc(C(F)(F)F)cc2Cl)ccc1[N+](=O)[O-] (configuration not stated)
active: [1] 13.3 µM | [4] 1.57 µM | [7] 14.1 µM | [15] 10.6 µM | [16] 6.5 µM
inactive: [2] | [3] | [5] | [6] | [8] | [9] | [17] | [12] | [13] | [14]

CC1(C)CON(Cc2ccccc2Cl)C1=O
inactive: [1] | [2] | [3] | [4] | [5] | [19] | [18] | [6] | [7] | [8] | [9] | [10] | [11] | [12] | [13] | [14] | [15] | [16]

CCN(CC)c1nc(C)cc(OP(=S)(OC)OC)n1
inactive: [1] | [2] | [3] | [4] | [5] | [19] | [18] | [9] | [12] | [13] | [14] | [15] | [16]
active: [6] 28.7 µM | [7] 46.1 µM | [8] 13.8 µM | [17] 33.7 µM

COP(=S)(OC)SCn1nnc2ccccc2c1=O
inactive: [1] | [2] | [3] | [4] | [5] | [19] | [6] | [7] | [8] | [10] | [17] | [12] | [13] | [14] | [15] | [16]
